# From PubChem BioAssay
# The full list was thinned out, with hits kept by preference.
# CHX counter = Cycloheximide Counterscreen for Small Molecule Inhibitors of Shiga Toxin | actives 12% (n = 300,000) | cell reporter, cycloheximide protein synthesis inhibition counterscreen | max response, % | AID 2314, 2010; in the data active = max response mostly above about 13%, no sharp cut-off; inactive = mostly below about 14%; note: read at 38.3 µM for the half of the compounds with a filed dose; 0% is about no effect
# Tb PYK inh = qHTS of Trypanosoma Brucei Inhibitors; pyruvate kinase (Trypanosoma brucei), Q57TT1; TbPYK enzyme, Kinase-Glo Plus ATP luminescence, 45 min; Potency, µM (titrated, usually from 76.8 µM), for the others: at the top dose activity, negative = inhibition, hits mostly inhibitors; actives 0.12% (n = 410,000); AID 624173, 2012; note: potency is the fitted concentration of half-maximal effect; % is set by controls: 0 for no effect and ±100 for the full control effect; nearly all actives have a fitted effect of over 50% in size
#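 Readout: single end-point luminescence (Kinase-Glo Plus, 10 min). Reaction conditions were TbPYK/substrate plus 130 uM ADP, 45 min at RT, pH 7.2 TEA buffer. No-enzyme wells served as controls, and data were normalized before concentration-response fitting.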
# NS1 function inh = qHTS Assay for Inhibitors of Influenza NS1 Protein Function. actives 0.4% (n = 270,000). AID 2326, 2010. Potency, µM (top dose mostly 46.1 µM), without a hit: at the highest dose activity, positive = more growth; calls by dose curve; note: potency is the fitted concentration of half-maximal effect; actives are rising curves; nearly all actives have a fitted effect of over 50% in size
#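 S. cerevisiae expressing influenza A NS1, grown in glucose, washed, then diluted 1:100 into pH 6.0 -URA galactose medium with 23 nl compound. Growth recovery read as OD600; NS1-free strain serves as control.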
# SARS PLpro yeast = qHTS of Yeast-based Assay for SARS-CoV PLP; S. cerevisiae expressing SARS-CoV PLpro, growth rescue; Potency, µM (highest dose often 32.9 µM), without a hit: at the highest dose activity, positive = growth rescue, actives largely listed as activators; actives 0.19% (n = 330,000); calls by dose curve; note: potency is the fitted concentration of half-maximal effect; 0% is about no effect; nearly all actives have a fitted effect of over 55% in size
# Shiga toxin inh = A qHTS for Small Molecule Inhibitors of Shiga Toxin; inhibition, % at 38.7 µM; Vero cells, Shiga toxin protein synthesis inhibition reporter; AID 2315, 2010; actives 9.2% (n = 290,000); in the data active = inhibition mostly above about 28%, no sharp cut-off; inactive = mostly below about 43%; note: 0% is about no effect
# LmPK inhibitor = qHTS Assay for Inhibitors of Leishmania Mexicana Pyruvate Kinase (LmPK) | Q27686 | purified LmPK, Kinase-Glo ATP luminescence, 1 h | Potency, µM (titrated, usually from 57.5 µM), for the others: at the top dose activity change, negative = inhibition, most hits filed as inhibitors | actives 0.37% (n = 290,000); note: potency is the fitted concentration of half-maximal effect; % is set by controls: 0 for no effect and ±100 for the full control effect
# Target sequence (Q27686 whole entry, looked up): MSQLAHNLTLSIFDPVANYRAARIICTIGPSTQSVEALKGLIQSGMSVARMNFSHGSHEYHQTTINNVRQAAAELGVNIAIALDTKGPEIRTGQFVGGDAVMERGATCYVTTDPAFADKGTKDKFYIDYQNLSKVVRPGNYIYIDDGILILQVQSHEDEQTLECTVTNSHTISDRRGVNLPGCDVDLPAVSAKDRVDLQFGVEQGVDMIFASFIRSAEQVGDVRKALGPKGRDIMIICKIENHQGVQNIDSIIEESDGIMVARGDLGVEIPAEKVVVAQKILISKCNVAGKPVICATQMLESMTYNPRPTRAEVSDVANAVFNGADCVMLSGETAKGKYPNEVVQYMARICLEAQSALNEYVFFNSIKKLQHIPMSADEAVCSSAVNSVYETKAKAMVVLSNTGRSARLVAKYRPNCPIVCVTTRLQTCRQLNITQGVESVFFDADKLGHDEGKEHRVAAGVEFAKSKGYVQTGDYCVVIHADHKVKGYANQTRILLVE
#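 qHTS format; LmPK 0.1 nM; substrates PEP 0.5 mM and ADP 0.1 mM. One-hour room-temperature incubation, then coupled luciferase luminescence; 0.5 nM enzyme wells mark activation.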
# Active calls of the source: *; ? = inconclusive; nt = not tested or not shown; + = active, no number. Unless noted, calls come from the whole dose curve; as a rule, active = well fitted curve in the direction sought with a large enough effect; inconclusive = small, poorly fitted or top-dose-only effect, or another doubt; inactive = no such curve, though single readings can be large; an effect the other way counts as inactive or inconclusive.
SMILES,CHX counter,Tb PYK inh,NS1 function inh,SARS PLpro yeast,Shiga toxin inh,LmPK inhibitor
CCN(CCn1cccn1)C(=O)c1cc(COc2ccc(F)cc2Cl)on1,11.2,1.2%,-9.0%,-0.7%,32.3,-0.5%
O=C(Nc1ccc(-c2nc3cccnc3s2)cc1)c1ccco1,34.5*,1.9%,-11.2%,-17.6%,73.6*,-19.9%
Cc1cc(C)cc(C(=O)Nc2cccc(NC(=O)c3ccco3)c2)c1,20.7*,4.1%,-43.1%,-11.5%,18.7,-5.1%
Cc1ccc(C2=Nc3ccccc3SC(c3cccc([N+](=O)[O-])c3)C2)cc1 (configuration not stated),35.4*,-6.5%,-58.5%,-7.4%,70.1*,2.7%
Cc1cc(CNC(=O)CCc2nnc(CCCc3ccccc3)o2)nn1C,37.2*,-2.4%,2.1%,0.0%,33.4*,3.8%
O=C(O)c1ccc(/C=N/N2CCN(c3ccccc3)CC2)cc1,33.6*,0.4%,-9.6%,-5.5%,87.7*,-8.7%
CCn1c(=O)cc(SCC(=O)NCCc2cc(OC)ccc2OC)c2ccccc21,nt,4.5%,nt,nt,nt,nt
CN(C)c1ccc(C=NN2C(=O)CSC2=S)c(Cl)c1,nt,-1.4%,nt,nt,nt,nt
O=C(O)c1ccc(Cn2nnc3sc4c(c3c2=O)CCCC4)cc1,41.3*,-6.9%,nt,-0.8%,166.6*,0.5%
O=c1ncccn1[C@@H]1O[C@H](CO)[C@@H](O)[C@H]1O,7.4,nt,nt,nt,-7.4,nt
CCN(C(=O)CSc1ncccn1)C1CCS(=O)(=O)C1 (configuration not stated),0.4,4.3%,15.9%,-5.1%,-4.7,-0.7%
O=C(c1cc2ccccc2oc1=O)N(Cc1ccccc1)C1CCS(=O)(=O)C1 (configuration not stated),40.2*,-1.1%,2.2%,-4.6%,+,-12.2%
Cc1cc(C(=O)Nc2ccon2)c(C)o1,12.0,4.1%,nt,-0.2%,12.5,-2.9%
COC(=O)c1ccc2[nH]c(C(C)(C)O)c(C)c2c1,22.9*,0.4%,0.3%,-18.3%,39.7*,-2.3%
CN(CC(=O)N1CCc2ccccc21)S(=O)(=O)c1cccs1,61.3*,-6.4%,-9.0%,-3.7%,98.9*,2.5%
Cc1ccc2sc(-c3ccc(NC(=O)CCN4C(=O)c5ccccc5C4=O)cc3)nc2c1,50.4*,nt,3.8%,-1.8%,84.6*,0.5%
CN1CCN(CC(=O)N(C)c2nc(-c3ccccc3)cs2)CC1,60.6*,-1.0%,-9.4%,-4.3%,60.4*,1.2%
CCc1nc2ccccc2c(=O)n1CCCCn1c(CC)nc2ccccc2c1=O,nt,nt,-1.7%,nt,nt,nt
CSc1nc(NCc2ccccc2)c2c3c(sc2n1)CN(C)CC3,19.2*,0.1%,-15.7%,-8.4%,53.0*,3.2%
O=C(Nc1cccc(O)c1)c1noc2c1CCCCC2,22.2,4.2%,-58.2%,-16.0%,-7.9,11.2µM*
C=CCNC(=O)C1CCN(S(=O)(=O)c2cccs2)CC1,-3.8,3.3%,5.8%,18.7%,5.7,-3.0%
O=c1cc(CN2CCCc3ccccc32)nc2sccn12,23.9*,1.4%,-5.1%,3.6%,58.6,1.3%
CN1CCN(/N=C/c2nc(-c3ccc(Cl)cc3)n3ccccc23)CC1,32.1*,-5.4%,?,-0.1%,39.0*,3.6%
COc1ccc(-c2csc(N3CCC(c4ccccc4)C3)n2)cc1 (configuration not stated),11.3,-6.2%,?,-2.0%,12.8,7.8%
Cc1ccc(S(=O)(=O)Oc2ccc3ccc(O)cc3c2)cc1,28.8*,0.2%,-10.5%,-4.3%,nt,-2.2%
SMILES,CHX counter,Tb PYK inh,NS1 function inh,SARS PLpro yeast,Shiga toxin inh,LmPK inhibitor
O=C(NC(Cc1ccccc1)C(=O)O)/C(=C\c1ccco1)NC(=O)c1ccco1 (configuration not stated),19.1*,-12.9%,3.6%,1.4%,18.5,3.2%
CCc1ccc(C(=O)COC(=O)c2cccs2)cc1,23.4*,-15.4%,-62.6%,-4.4%,51.7,15.8µM*
CC(C#N)Sc1nnc(-c2ccccc2F)n1C1CC1 (configuration not stated),-4.5,-4.2%,3.2%,-1.1%,-8.2,-3.9%
COc1cccc(NC(=O)CCC(=O)Nc2ccc3nc(N4CCOCC4)cc(C)c3c2)c1,37.0*,-3.9%,-6.4%,3.3%,81.4*,1.5%
Cc1ccc(N2Cc3ccccc3OC(C)C2=O)cc1 (configuration not stated),-4.8,-8.2%,-2.6%,10.2%,-18.3,5.2%
Cn1c(NC(=O)c2ccc(F)cc2)c(-c2ccccn2)c(=O)c2ccccc21,12.9,-1.0%,-1.5%,-0.5%,9.9,3.7%
Cc1ccc(N2C(=O)CSC2c2ccccn2)cc1Cl (configuration not stated),24.6*,5.7%,3.0%,7.1%,11.0,-12.0%
CCCc1cnc(N2CCN(S(C)(=O)=O)CC2)nc1,23.2*,-2.7%,3.1%,0.7%,40.6,-2.1%
COc1ccc(N=C2SCC(=O)N2c2ccc(OC)cc2)cc1,9.7,-3.0%,-7.0%,10.1%,-9.1,4.0%
C/C=C/c1ccc(OCCN2C(=O)NC(C)(C)C2=O)c(OC)c1,3.7,1.8%,5.2%,nt,12.2,6.4%
Cc1ccccc1-c1cc2nc(NCCc3ccncc3)n(C)c(=O)c2s1,nt,1.7%,nt,nt,nt,nt
Cc1cc(C)cc(NC(=O)C2CCC(CNC(=O)[C@@H]3Cc4ccccc4CN3)CC2)c1 (some centres not stated),-4.1,-2.5%,2.8%,10.7%,2.1,6.5%
CCN(c1ccc(OC)cc1)S(=O)(=O)c1nnc(NC(=O)c2ccccc2Cl)s1,8.7,5.0%,8.3%,-1.2%,-8.3,2.0%
Cc1ccc(S(=O)(=O)CC(=O)N2CCN(c3nc4c(F)cccc4s3)CC2)cc1,nt,-2.3%,nt,nt,nt,nt
CSc1cccc(NC(=O)CN(C)S(=O)(=O)c2ccc3c(c2)CCCN3C(C)=O)c1,nt,0.0%,nt,nt,nt,nt
CN(C)CCN1C(=O)c2oc3ccccc3c(=O)c2C1c1ccccc1 (configuration not stated),2.6,nt,5.3%,12.1%,1.6,-1.6%
CC1=C(C(=O)N(C)C)CC(CC(=O)NCCCN(C)C)C(=O)N1CCCN1CCCC1=O (configuration not stated),nt,-5.8%,nt,nt,nt,nt
CCC(=O)N1CCc2cc(CNS(=O)(=O)c3c(C)cc(C)cc3C)ccc21,nt,5.6%,nt,nt,nt,nt
Cc1cc(/C(N)=N/OC(=O)Nc2ccccc2)no1,23.5*,-11.5%,-4.8%,1.3%,42.1*,-11.3%
COc1ccc(-c2[nH]ncc2/C=N\NC(=O)c2ccc(Br)o2)cc1OC,18.7*,1.5%,-16.8%,-1.9%,33.5*,4.0%
COc1ccc(C(=O)N/N=C/c2ccc(OC)c(COc3ccc(F)cc3)c2)cc1,18.7,-8.5%,-10.0%,21.5%,13.3,-2.0%
O=C(NCCO)c1ccc2c3n(nc2c1)-c1ccccc1CO3,38.8*,-28.2%,1.4%,-2.8%,44.0*,?
